Compound activity deposited in PubChem BioAssay by National Center for Advancing Translational Sciences (NCATS).
HT1080-NT tox = qHTS for induction of synthetic lethality in tumor cells producing 2HG: qHTS for the HT-1080-NT fibrosarcoma cell line | HT-1080-NT fibrosarcoma viability, CellTiter-Glo ATP luminescence, 48 h | Potency, µM (titrated, usually from 46.1 µM), usual class: cytotoxic | actives 1.6% (n = 360,000) | AID 686970, 2013;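 also: NT is the 2HG producing partner of a matched IDH1 knockdown line; nearly all actives have a fitted effect of over 55% in size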
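A 48-hour cytotoxicity screen used HT-1080-NT cells plated 2 hours before compound delivery. ATP-based CellTiter-Glo luminescence measured viability, normalized to DMSO and no-cell controls.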
KB-3-1 cytotox = qHTS assay for MDR1-selective chemotherapeutics: Primary screen using the parental adenocarcinoma cell KB-3-1; KB-3-1 viability, CellTiter-Glo ATP luminescence, 72 h; Potency, µM (titrated, usually from 46.1 µM), usual class: cytotoxic; actives 1.4% (n = 400,000); AID 1347075, 2019; also: nearly all actives have a fitted effect of over 60% in size
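KB-3-1 parental drug-naive adenocarcinoma cells in DMEM/10% FBS, incubated 72 h at 37 C with pin-transferred compounds across a concentration series. Viability by CellTiter-Glo luminescence; concentration-response curves fitted after normalization.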
KB-V1 MDR tox = qHTS assay for MDR1-selective chemotherapeutics: Primary screen using the drug-selected MDR subline cells KB-V1. KB-V1 MDR cells viability, CellTiter-Glo, 72 h. AID 1347076, 2019. Potency, µM (doses to about 46.1 µM), most hits filed as cytotoxic. actives 3.4% (n = 400,000); also: nearly all actives have a fitted effect of over 60% in size
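Potencies derive from concentration-effect curves fitted to normalized luminescence (CellTiter-Glo) of KB-V1 cells treated for 72 h at 37 degrees C in phenol-red-free DMEM containing 10% FBS.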
HT1080 IDH1KD tx = qHTS for induction of synthetic lethality in tumor cells producing 2HG: qHTS for the HT-1080-IDH1KD cell line; Potency, µM (doses to about 46.1 µM), hits mostly cytotoxic; AID 686971, 2013; HT-1080 IDH1 knockdown viability, ATP luminescence, 48 h; actives 2% (n = 360,000)
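Luminescent ATP read-out (CellTiter-Glo, 10 min at room temperature) after 48 h compound exposure at 37 °C gave viability of IDH1-knockdown HT-1080 cells. Activity was normalised to DMSO and cell-free wells, then fitted as concentration-response curves.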
IL-1B inflam inh = qHTS for Inhibitors of Inflammasome Signaling: IL-1-beta AlphaLISA Primary Screen | actives 4.7% (n = 360,000) | activity change, % at 57.5 µM | AID 743279, 2014 | THP-1 LPS/ATP IL-1B secretion, AlphaLISA, 16 h; active compounds read low; in the data active = activity change below about -50%; inconclusive = mostly about -30% to -49%
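Secreted IL-1B measured by AlphaLISA bead assay after 16 h compound exposure of THP-1 cells; compounds (final up to 57.5 uM) added 1 h before LPS (250 ng/mL) and ATP (1.25 mM) stimulation; lower signal means less secretion.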
Hits are given with their value; 0 = inactive; ? = inconclusive; - = no result shown; [ ] = another dose, or the depositor's remark. Most compounds without a hit are left out; they make up all but 8.8% or so of the library. Unless noted, calls follow the shape of the dose curve; as a rule, active = well fitted curve in the direction sought with a large enough effect; inconclusive = small, poorly fitted or top-dose-only effect, or another doubt; inactive = no such curve, though single readings can be large; an effect the other way counts as inactive or inconclusive.

SMILES	HT1080-NT tox	KB-3-1 cytotox	KB-V1 MDR tox	HT1080 IDH1KD tx	IL-1B inflam inh
CC1CCN(CC(=O)Nc2cccc(C(=O)Nc3cccc(C(F)(F)F)c3)c2)CC1	16µM	?	0	23µM	-75
Cc1ccc(CSc2nnc(-c3ccc4c(c3)OCO4)o2)cc1	0	0	0	0	0
Cc1ccc(/C=C/C(=O)N2CCN(Cc3ccccc3)CC2)o1	0	0	13µM	0	0
Cc1nc(C)c(CCNS(=O)(=O)c2ccc(C)c(C)c2)s1	-	?	20.6µM	-	-
CCc1cccc(NC(=O)c2ccc(Cn3nc(C)cc3C)o2)c1	0	0	15µM	0	0
CC1Cc2cc(/C(O)=C3/C(=O)C(=O)N(CCN4CCOCC4)C3c3ccc(N(C)C)cc3)ccc2O1 (stereo not given)	0	0	?	0	0
O=C(c1cccc([N+](=O)[O-])c1)N1CCN(c2cccc(Cl)c2)CC1	?	18µM	5.8µM	?	0
COC(=O)c1ccc(NC(=O)c2cccc(Cl)c2)o1	0	0	0	0	0
COc1ccc(N2CCN(C(=O)c3c(-c4ccccc4)noc3C)CC2)cc1	0	0	0	0	0
C[C@@H](C(=O)Nc1ccc2ccccc2c1)[C@H]1C[C@]1(C)[C@H](NC(=O)c1cnccn1)c1ccccc1	0	0	?	0	-52
O=C(CCCn1c(=S)[nH]c2cc3c(cc2c1=O)OCO3)N1CCN(c2ccccc2F)CC1	0	0	16µM	0	0
COc1ccc(-c2nc3ccc(Cl)cn3c2NC2CCCCC2)cc1SC1CCCCC1	0	?	0	0	-58.3
CC1C(c2ccccc2)N(C)C(c2ccccc2)C(C)C1(O)C#Cc1ccccc1 (stereo not given)	0	?	?	?	-65.1
OCCN1CCN(c2nc(-c3ccccc3)nc3c2oc2ccccc23)CC1	23µM	?	?	?	-
COc1ccccc1NC(=O)c1ccc([N+](=O)[O-])o1	?	?	0	?	-83.0
O=C(Nc1ccc(-c2cn3cccnc3n2)cc1)c1cc(Br)ccc1Cl	-	0	0	-	-
CCOc1ccc(Nc2nc3ccccc3n3c(CC)nnc23)cc1	-	0	?	-	-
Cc1sc2ncnc(N3CCN(CCOc4ccc(Cl)cc4)CC3)c2c1C	?	?	?	?	-58
O=C(N/C(=C/c1ccc(F)cc1)C(=O)N1CCOCC1)c1ccco1	0	0	0	0	0
Cc1cc(C)c(S(=O)(=O)NC2CCN(Cc3ccccc3)CC2)c(C)c1	0	0	?	0	0
Cc1c(NC(=O)[C@@H](NC(=O)c2ccc(Cl)c([N+](=O)[O-])c2)C(C)C)c(=O)n(-c2ccccc2)n1C	0	0	0	0	-93.6
COc1ccccc1CNC(=O)Cn1c(=O)ccc2cc(S(=O)(=O)N3CCC(C)CC3)ccc21	-	0	0	-	-
O=C(Nc1ccccc1)N1CCN(c2ccc(C(F)(F)F)cn2)CC1	0	?	8.2µM	0	?
COc1ccc(S(=O)(=O)Nc2cc(C(C)C)c(O)cc2C)cc1	0	0	0	0	0
CCOc1ccc2c(c1)C(=O)c1cc(OCC(=O)O)ccc1-2	0	0	?	0	0
SMILES	HT1080-NT tox	KB-3-1 cytotox	KB-V1 MDR tox	HT1080 IDH1KD tx	IL-1B inflam inh
CCN=C1S/C(=C\c2cc(OCC)c(O)cc2Br)C(=O)N1CC	18.4µM	?	0	20.6µM	0
CC1(Cc2cc(Cl)ccc2C(F)(F)F)C(=O)Nc2cc(C(F)(F)F)ccc21 (stereo not given)	?	0	0	21µM	0
CN(CCO)c1ccc2c(c1)OC[C@@H](Cc1ccccc1)NS2(=O)=O	0	0	?	0	0
Cc1nc2ccccn2c1C(=O)NCc1ccc2c(c1)OCO2	0	0	16µM	0	0
CCCCCCCCN1C(=O)[C@H](CC(=O)N2CCN(C(=O)OCC)CC2)C[C@@]2(C(=O)OC)CCCCC=C12	?	0	?	?	0
CCO[C@@H]1OC(C(=O)N2CCCCCCC2)=C[C@H](c2cn(C(C)=O)c3ccccc23)[C@H]1CCCO	0	0	0	0	-52.6
COc1ccc(-c2csc(NC(=S)NC(=O)/C=C/c3ccco3)n2)cc1OC	12µM	7.3µM	6.5µM	18µM	0
CCC1(c2ccccc2)NC(=O)N(CC(=O)Nc2ccc(OC)nc2)C1=O (stereo not given)	0	0	0	0	0
CCCCN(C(=O)c1cc(S(=O)(=O)N2CCCCCC2)ccc1OC)c1ccccc1	0	?	0	?	-81.0
COCCNC(=S)N/N=C1\CC(C)CC(C)(C)C1 (stereo not given)	0	0	0	0	0
COc1ccc2ccccc2c1CN1CCN(C(=O)c2ccco2)CC1	0	0	?	0	-52
CC1CCCCN1S(=O)(=O)c1ccc(C(=O)Nc2nnc(-c3ccco3)o2)cc1 (stereo not given)	0	?	5.8µM	0	0
Cc1ccc(NC(=O)Cn2cc(S(=O)(=O)N3CCC(C)CC3)c3ccccc3c2=O)c(Br)c1	-	0	0	-	-
CN(C(=O)COC(=O)c1ccccc1C(=O)c1ccccc1)c1ccccc1	0	0	21µM	0	0
CN(c1cccc(Cl)c1)S(=O)(=O)c1cccc(C(=O)NCc2ccncc2)c1	0	0	0	0	0
COc1cccc(CN2CCNC(=O)C2CC(=O)N(C)Cc2cnccn2)c1OC (stereo not given)	0	0	0	0	0
CC(C)(C)c1ccc(CC(=O)N2CCC2(C)C(=O)NCc2ccc(Cl)cc2)cc1 (stereo not given)	?	?	21µM	26µM	0
CCOC(=O)c1c(C)c(C(=O)NCc2ccco2)c(C)n1Cc1ccccc1	0	0	4.1µM	?	0
Cc1ccc2oc(C(=O)Nc3ccc(S(=O)(=O)N4CCCCC4C)cc3)cc(=O)c2c1 (stereo not given)	-	0	0	-	-
CCCN1CCc2c(sc(NC(=O)c3ccc(S(=O)(=O)N4CCN(C(=O)OCC)CC4)cc3)c2C(N)=O)C1	7.3µM	0	0	6.5µM	-98
O=C(O)Cc1coc2ccc3ccccc3c12	0	0	0	0	0
O=C(NN=Cc1ccc2c(c1)OCO2)NN=Cc1ccc2c(c1)OCO2	0	0	?	0	-89
CCOc1ccccc1N1CCN(C(=O)C2=CC=CN3CCS(=O)(=O)N=C23)CC1	0	0	0	0	0
COCOCCn1cc(CN2CCS(=O)(=O)N(Cc3ccc(-c4ccccc4)cc3)C(C(C)C)C2=O)nn1 (stereo not given)	0	0	?	0	0
O=C(N/N=C\c1ccccc1)c1ccccc1-n1cccc1	0	0	0	0	0
O=C(CN1CCN(c2ccc(F)cc2)CC1)N1CCOCC1	0	0	0	0	0
